Laboratory results as given in the supplement of paper PMC3334620.
Whole data set: some 33,000 sequences, median “E-score (-0.5 to 0.5)” near -0.011, cut for the highest 2% near 0.28. The full list was thinned out, with the highest values kept by preference.

These sequences were tested against T1, Gcr1 (UniProt P07261) (assay: PBM E-score (8-mer binding enrichment) (E-score (-0.5 to 0.5)); higher = stronger / more preferred TF binding). Settings: protein concentration: 100 nM; construct: GST-full length.
T1 sequence: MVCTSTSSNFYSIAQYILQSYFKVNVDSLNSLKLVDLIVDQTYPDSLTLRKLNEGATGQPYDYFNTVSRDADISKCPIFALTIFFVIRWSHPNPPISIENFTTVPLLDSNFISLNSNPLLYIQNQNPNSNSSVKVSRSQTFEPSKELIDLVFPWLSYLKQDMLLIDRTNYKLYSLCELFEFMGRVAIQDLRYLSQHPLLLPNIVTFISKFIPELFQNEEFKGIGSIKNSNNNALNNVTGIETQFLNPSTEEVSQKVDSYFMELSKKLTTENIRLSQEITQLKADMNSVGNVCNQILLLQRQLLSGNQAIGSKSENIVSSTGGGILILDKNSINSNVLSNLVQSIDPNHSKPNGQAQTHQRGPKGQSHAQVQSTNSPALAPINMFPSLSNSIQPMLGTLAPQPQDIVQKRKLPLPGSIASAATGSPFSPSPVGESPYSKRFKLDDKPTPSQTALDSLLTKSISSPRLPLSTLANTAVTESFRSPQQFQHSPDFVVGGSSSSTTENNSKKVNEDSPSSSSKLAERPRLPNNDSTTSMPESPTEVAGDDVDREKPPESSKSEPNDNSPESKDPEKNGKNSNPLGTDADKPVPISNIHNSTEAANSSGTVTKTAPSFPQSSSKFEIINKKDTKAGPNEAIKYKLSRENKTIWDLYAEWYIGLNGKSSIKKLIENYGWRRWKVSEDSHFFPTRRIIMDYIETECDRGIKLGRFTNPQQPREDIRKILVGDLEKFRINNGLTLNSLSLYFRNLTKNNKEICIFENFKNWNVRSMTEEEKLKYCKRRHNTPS
Procedure, shortened: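 Detection of bound protein used fluorescent anti-GST, with scans normalised by masliner. The proteins were GST-tagged yeast transcription factors applied at about 100-200 nM to universal all-10-mer Agilent arrays made double-stranded by primer extension. Each ungapped eight-base word, pooled with its reverse complement, was scored with an E-score from the Universal PBM Analysis Suite.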

Row | Sequence | PBM E-score
1 | ATAGGATC | 0.158
2 | ACATCCCA | 0.0139
3 | AACCAGAG | 0.0777
4 | CAGCAACG | 0.0545
5 | CATGCTGA | -0.229
6 | GGGCACCC | 0.321
7 | CAAGCTTC | 0.232
8 | AATGGCGC | 0.253
9 | ATGGCACC | 0.201
10 | TATGAAAA | 0.131
11 | TAAGTGGA | 0.287
12 | CTGGATCC | 0.346
13 | AAGCCGAT | -0.0786
14 | GTGGGAGA | 0.0205
15 | CCGCATCC | 0.31
16 | ACATTCCT | 0.0561
17 | GACGCCCC | 0.0383
18 | ATAGACGA | 0.248
19 | CGCTCCGA | -0.0796
20 | ACGAAACG | -0.14
21 | CATAACCC | -0.121
22 | AGTGCTTC | -0.0411
23 | AGATGAGG | -0.0257
24 | AGTATCTA | -0.103

Row | Sequence | PBM E-score
25 | AGCCATGC | -0.346
26 | CGCCCCGA | -0.0435
27 | ATAGGAAG | 0.414
28 | AGTGGAAG | 0.442
29 | GAGGACGA | -0.0483
30 | ACCTATAA | 0.0515
31 | CGGGATGA | -0.188
32 | CTTCCAAC | 0.181
33 | CAAGACAC | 0.0836
34 | CACCTGCC | -0.127
35 | ATTCCAAG | 0.196
36 | GGCATTTA | -0.124
37 | AAGGGCTA | -0.138
38 | CGGTTAGC | -0.0704
39 | CTGGCTGA | -0.225
40 | TAGCTGCA | -0.0344
41 | ATCCTACG | -0.00941
42 | CCCGAAAG | 0.224
43 | ATTATCCG | 0.00436
44 | CAAAGGCG | -0.134
45 | CCAGCGTC | 0.314
46 | TCCAGAAA | 0.304
47 | ATCGTCCA | 0.0357
48 | ACCAGCTC | -0.149

Row | Sequence | PBM E-score
49 | CGGGTGTC | -0.116
50 | AAGGAACG | -0.0671
51 | AATCCAGA | 0.259
52 | ATCGTGGC | -0.103
53 | CGGCTGGA | 0.0497
54 | ACGGTATC | -0.0774
55 | AACCAGTA | 0.315
56 | ATAGGAAC | 0.319
57 | GCATCCCA | 0.309
58 | AGACGCAT | 0.231
59 | CGTTCTAG | 0.0647
60 | CCATTTTA | 0.23
61 | CGCCATAC | 0.127
62 | TCCTCTAA | 0.282
63 | ATTGGGTG | 0.085
64 | ACAGGAAT | 0.307
65 | CGGACGCC | 0.416
66 | GAAGCTTC | 0.339
67 | AGGGTGCA | -0.0715
68 | ACGCTAGA | -0.0413
69 | AAGAAAAA | 0.164
70 | TAGTGGAA | 0.42
71 | CATTAGGC | -0.0378
72 | AGAGGTAT | 0.196

Row | Sequence | PBM E-score
73 | ACGGCTTC | 0.238
74 | GTCCGAAA | 0.212
75 | AGCAAACT | 0.0882
76 | ACGGGGGC | -0.08
77 | ATACGAAG | 0.293
78 | CCCGGGGC | 0.0219
79 | CGAGGGGC | 0.0171
80 | ACAGCACA | -0.109
81 | ACGGGAAT | 0.111
82 | CGCAGAGC | -0.291
83 | GAAGCTGC | 0.406
84 | TCCTAGAA | 0.174
85 | GTGCCCCA | -0.0431
86 | CAGGACGA | -0.145
87 | ACGGAGGC | -0.00955
88 | AGTTGGAA | 0.187
89 | CCGCGCAG | -0.219
90 | AGTCTCCA | 0.0915
91 | CAGGAAGG | 0.184
92 | CCCCAAGC | -0.00278
93 | AGATGCCC | 0.108
94 | GGGGAGCA | -0.103
